# Measurements: publication PMC4336329 (PLoS ONE, 2015)
# Hit rate of the full screen: of about 310,000 compounds, about 14,000 (4.5%) showed an effect of 50% or more. The effect is printed as a negative number. What follows is part of a selection rich in strong results, with near analogues and random picks from the rest.
# Biological target: human ether-à-go-go-related gene (hERG) potassium channel (human, UniProt Q12809)
# Test: primary screen, population patch clamp on CHO cells stably expressing hERG; higher = less effect of the substance
# 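Also: peak tail current of the secondary pulse compared with the same well before compound.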
# Chain of human ether-à-go-go-related gene (hERG) potassium channel (Q12809 whole entry, looked up): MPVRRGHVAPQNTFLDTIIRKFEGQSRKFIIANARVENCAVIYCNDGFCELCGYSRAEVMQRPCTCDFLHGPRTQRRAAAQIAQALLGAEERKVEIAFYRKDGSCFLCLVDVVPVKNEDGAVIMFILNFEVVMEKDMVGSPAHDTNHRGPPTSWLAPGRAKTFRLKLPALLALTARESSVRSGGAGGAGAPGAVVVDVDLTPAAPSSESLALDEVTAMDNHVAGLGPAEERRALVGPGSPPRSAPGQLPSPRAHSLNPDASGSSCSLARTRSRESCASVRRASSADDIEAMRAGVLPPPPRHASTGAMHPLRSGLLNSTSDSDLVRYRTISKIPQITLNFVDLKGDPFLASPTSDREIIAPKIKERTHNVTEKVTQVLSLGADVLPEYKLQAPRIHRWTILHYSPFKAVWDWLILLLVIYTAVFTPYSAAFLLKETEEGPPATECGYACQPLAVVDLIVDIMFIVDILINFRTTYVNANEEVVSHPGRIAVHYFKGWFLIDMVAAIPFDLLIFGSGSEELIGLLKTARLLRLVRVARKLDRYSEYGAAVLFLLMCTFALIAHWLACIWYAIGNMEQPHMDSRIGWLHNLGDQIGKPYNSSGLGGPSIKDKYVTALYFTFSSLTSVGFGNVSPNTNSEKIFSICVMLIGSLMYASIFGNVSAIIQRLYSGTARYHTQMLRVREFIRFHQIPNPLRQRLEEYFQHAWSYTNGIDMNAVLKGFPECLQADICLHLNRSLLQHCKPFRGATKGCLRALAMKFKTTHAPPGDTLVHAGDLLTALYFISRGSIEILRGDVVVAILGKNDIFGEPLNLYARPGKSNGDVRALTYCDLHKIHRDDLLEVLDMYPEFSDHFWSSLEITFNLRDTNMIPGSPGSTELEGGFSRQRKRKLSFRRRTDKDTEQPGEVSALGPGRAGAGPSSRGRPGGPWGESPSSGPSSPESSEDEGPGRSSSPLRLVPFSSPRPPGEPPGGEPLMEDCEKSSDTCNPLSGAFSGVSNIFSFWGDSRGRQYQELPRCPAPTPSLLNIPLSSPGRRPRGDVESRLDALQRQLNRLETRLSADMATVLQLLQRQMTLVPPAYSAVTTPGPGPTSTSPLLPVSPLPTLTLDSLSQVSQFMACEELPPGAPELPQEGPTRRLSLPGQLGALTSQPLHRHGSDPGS
row,SMILES,"hERG current change (%, negative = inhibition) at 10uM"
1,CC(C)(C)NC(=O)N1CCC(CO)(Cc2ccccc2Cl)CC1,-4.82%
2,CC1(C)CC(=O)C(C=Nc2ccc(Cl)cn2)=C(O)C1,11.6%
3,Cc1ccccc1NS(=O)(=O)c1ccc(OCC(=O)NCc2cccnc2)cc1,-32.8%
4,O=S(=O)(c1ccccc1)N1CCCCC1c1cccnc1 (centres unmarked),2.3%
5,CC(C)CCN1CCN(CCCc2ccccc2)CC1CCO (centres unmarked),-46.6%
6,CCc1nnc(NC(=O)CN2C(=O)NC3(CC(C)CC(C)(C)C3)C2=O)s1 (centres unmarked),7.29%
7,Cc1cc(C)c2nc(N3CCC(C(=O)NCCN4CCOCC4)CC3)sc2c1,-10.5%
8,COc1cc(C(=O)NCC(=O)OCCN2C(=O)c3ccccc3C2=O)cc(OC)c1OC,4.2%
9,C=CCc1cccc(/C=N/NC(=O)c2ccccc2Br)c1O,-50.2%
10,CN(Cc1ccc(-n2cccn2)cc1)Cc1nc(-c2cnccn2)no1,-58.2%
11,Cn1c(=NC(=O)COc2ccccc2)sc2ccccc21,-8.07%
12,CCC1(C)Cc2c(sc3nc(SC)n(Cc4ccccc4)c(=O)c23)CO1 (centres unmarked),6.63%
13,Cc1[nH]c2ccccc2c1/C=N/NC(=O)c1cccc(S(=O)(=O)Nc2cccc(C(F)(F)F)c2)c1,18.6%
14,Nc1ccc2c(c1)C(=O)Cc1ccccc1S2,9.05%
15,Cc1ccc(-n2nc3c(=O)n(CC(=O)NCc4ccc(C)o4)nc(C)c3c2C)cc1,13.1%
16,N#Cc1ccccc1NC(=O)CN1CCN(c2ccccn2)CC1,-29.8%
17,CN1CCN(C(=O)c2ccc(Oc3ccc([N+](=O)[O-])cc3)cc2)CC1,-50.6%
18,COc1cccc(OC)c1C(=O)Nc1ccc(N2CCCC2)cc1,7.52%
19,O=C(c1ccccc1)N1CCN(C(=O)c2ccccc2)CC1,1.49%
20,c1ccc(-n2nnnc2Cc2nnnn2-c2ccccc2)cc1,50.3%
21,CN1CCN(CC(=O)N2c3ccccc3Sc3ccccc32)CC1,-13.7%

row,SMILES,"hERG current change (%, negative = inhibition) at 10uM"
1,CCOc1ccc(NC(=O)C2CCCN(c3nc(C)cc(C)n3)C2)cc1 (centres unmarked),12.4%
2,C=CCn1c(SCc2csc(C)n2)nc2sc3c(c2c1=O)CCCCC3,-8.41%
3,Cc1ccc(C(=O)N/C(=C/c2cccnc2)C(=O)NCc2ccco2)cc1,-41.7%
4,COc1cccc(C2CC(c3ccccc3Cl)n3nnnc3N2)c1 (centres unmarked),-12.1%
5,Cc1cccc(C(=O)N(C)c2nnc(-c3ccncc3)s2)c1,1.3%
6,Cc1ccc(C)c(OC2=NS(=O)(=O)c3ccccc32)c1,23.2%
7,CCOc1ccnc(OCC)c1Br,28.3%
8,O=C(Nc1cccc(F)c1)c1cc(S(=O)(=O)N2CCOCC2)ccc1N1CCCC1,-34.2%
9,CC1(C(=O)NC2CCCCC2)CCC(=O)N1Cc1cccs1 (centres unmarked),-0.227%
10,Cn1cc(-c2ccccc2C(=O)O)c(=O)c2cc(Cl)ccc21,20.9%
11,CCOc1ccc(NC(=O)CN(C)C(=O)c2cc([N+](=O)[O-])ccc2N2CCOCC2)cc1OCC,-52.5%
12,O=C(Oc1cccc([N+](=O)[O-])c1)N1CCCCC1,-0.619%
13,O=C(N1CCOCC1)N1CCN(S(=O)(=O)N2CCOCC2)CC1,11.3%
14,Cc1nn(C)c(C)c1CNC(=O)Nc1cccc(Cl)c1C,1.35%
15,O=C(CS(=O)(=O)c1ccccc1)N1CCN(c2ccccc2)CC1,2.36%
16,CSc1ccccc1NC(=O)c1ccc(N2CC3CC(C2)c2cccc(=O)n2C3)c(NC(=O)c2ccncc2)c1 (centres unmarked),-30.1%
17,OC(COc1ccc(-c2ccccc2)cc1)CN1CCOCC1 (centres unmarked),-19.7%
18,N#C/C(=C\c1ccccc1[N+](=O)[O-])C(=O)NC1CCCCC1,-13.9%
19,Cc1cc(NC(=O)Cn2cnc3c(nnn3-c3cccc(F)c3)c2=O)no1,5.01%
20,O=C(c1cc(-c2ccc(Cl)cc2)n[nH]1)N1CCN(C(=O)c2ccco2)CC1,-68.9%
